We go through one molecule from PubChem BioAssay AID602127 (Broad Institute, 2011).

Results with a measured potency or affinity are listed apart. The source made the active and inactive calls.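 Rule for the calls: active = every repeat test judged active, meaning a falling signal with potency within twice the top valid dose; inconclusive = repeat tests disagree on the call; inactive = every repeat test inactive, including signal moving upward.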

This experiment concerns the target Cyclin-dependent kinase 2 (Homo sapiens) (UniProt P24941). The experiment is described as follows: CDK2 kinase inhibitors, off-target check, dose response, selectivity assay for Dyrk1A inhibitor project, biochemical, cherry-picked samples (AID 602127). The following applies: CDK2/cyclin A kinase, ADP-Glo luminescence, 60 min; series mostly up to 10 µM.

Turning to `COc1ccc2c(c1)[nH]c1c(C)nccc12`, the outcome was inactive.
